Out of some 62,000 compounds screened, about 100 (0.2%) were called active. Cut-off read from the data, not from the text of the source: active = inhibition above about 20%; inactive = the rest. Only a selection was taken, and actives are over-represented in it overall.

Sequence of DNA-directed RNA polymerase subunit beta (Escherichia coli (strain K12)) (P0A8V2 whole entry, looked up): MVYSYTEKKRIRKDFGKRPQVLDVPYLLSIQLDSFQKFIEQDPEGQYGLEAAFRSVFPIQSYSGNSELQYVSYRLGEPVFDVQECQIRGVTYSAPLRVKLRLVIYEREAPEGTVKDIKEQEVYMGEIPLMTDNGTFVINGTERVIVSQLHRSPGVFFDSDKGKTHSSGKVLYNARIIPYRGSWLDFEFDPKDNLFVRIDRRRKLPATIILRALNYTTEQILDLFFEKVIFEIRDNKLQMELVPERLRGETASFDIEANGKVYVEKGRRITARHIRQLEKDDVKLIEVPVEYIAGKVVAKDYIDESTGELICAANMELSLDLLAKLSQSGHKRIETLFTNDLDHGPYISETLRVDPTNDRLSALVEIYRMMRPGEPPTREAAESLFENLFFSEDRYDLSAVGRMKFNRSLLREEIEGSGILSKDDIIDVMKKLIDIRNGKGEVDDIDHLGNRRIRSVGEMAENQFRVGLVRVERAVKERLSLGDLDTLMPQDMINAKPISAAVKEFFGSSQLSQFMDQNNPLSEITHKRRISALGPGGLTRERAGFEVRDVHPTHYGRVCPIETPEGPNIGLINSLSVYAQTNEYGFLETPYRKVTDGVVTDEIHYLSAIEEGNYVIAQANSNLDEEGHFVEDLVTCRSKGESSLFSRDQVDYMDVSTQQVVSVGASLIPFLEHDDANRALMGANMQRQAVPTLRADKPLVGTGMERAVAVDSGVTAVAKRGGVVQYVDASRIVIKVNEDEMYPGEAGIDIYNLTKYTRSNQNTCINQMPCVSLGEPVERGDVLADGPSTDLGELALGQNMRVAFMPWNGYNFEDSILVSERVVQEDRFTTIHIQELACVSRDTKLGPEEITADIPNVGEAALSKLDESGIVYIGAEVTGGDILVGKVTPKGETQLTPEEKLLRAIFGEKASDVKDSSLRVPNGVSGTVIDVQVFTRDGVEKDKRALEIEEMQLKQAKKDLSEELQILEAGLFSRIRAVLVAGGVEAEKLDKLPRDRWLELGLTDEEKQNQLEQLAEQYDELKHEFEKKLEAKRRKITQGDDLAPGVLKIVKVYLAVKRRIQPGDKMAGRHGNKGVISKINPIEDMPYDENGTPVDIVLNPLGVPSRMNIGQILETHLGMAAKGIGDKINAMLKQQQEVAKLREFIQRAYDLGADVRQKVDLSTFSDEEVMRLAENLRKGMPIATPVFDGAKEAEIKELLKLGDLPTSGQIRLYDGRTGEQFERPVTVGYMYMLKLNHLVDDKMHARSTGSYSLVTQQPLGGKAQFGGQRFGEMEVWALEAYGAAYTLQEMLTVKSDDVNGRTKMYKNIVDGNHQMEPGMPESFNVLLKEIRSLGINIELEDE

The assay addresses DNA-directed RNA polymerase subunit beta (Escherichia coli (strain K12)) (UniProt P0A8V2). The experiment in a line: E. coli RNAP inhibitors, biochemical (AID 559).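 Note: 0% = enzyme without compound and 100% = no enzyme blank.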 The settings on record: fluorescence transcription assay, active compounds read high,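 tested at 10 µM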.
The inhibition is the change of the read-out against control, counted positive when it falls. As to `COc1cccc(N2CCN(C(=O)C3CCCN(S(=O)(=O)c4cnc[nH]4)C3)CC2)c1` (stereo unspecified), the inhibition is 6.57% (inactive).
Turning to `CCCOc1ccc(NC(=O)C2CCCNC2=O)cc1` (stereo unspecified), the inhibition is 2.77% (inactive).
For `C=CCNc1nnc(SCC(=O)N2CCCCC2)c2ccccc12`, the inhibition is 5.18% (inactive).
Regarding `Cc1nc(NC(CC(C)C)C(=O)O)c2nc(C)oc2n1` (stereo unspecified), the inhibition is -1.28% (inactive).
With `Cc1ccc(Cn2c(NC(=O)c3ccco3)nc3ccccc32)cc1`, the inhibition is 3.14% (inactive).
On to `CCC(C)(NC(=O)c1ccccn1)C(=O)NC1CCCCC1` (stereo unspecified), for which the inhibition was 24.2% (active).
As for `COC(=O)c1ccc(C2CC(=O)Nc3cc(OC)c(OC)cc32)cc1` (stereo unspecified), the figure is 3.45% (inactive); as for `CCCCCCn1c(SCC(=O)c2ccccc2)nc2c1c(=O)[nH]c(=O)n2C`, -4.3% (inactive); as for `Cn1c(SCC(=O)Nc2cccc(O)c2)nnc1-c1ccc(S(=O)(=O)N2CCOCC2)cc1`, 0.17% (inactive).
On to `CCS(=O)(=O)n1nc(-c2ccc(OC)cc2)nc1SC`, for which the inhibition was 5.44% (inactive).
For the compound `CCCOc1ccc(C2C(C(=O)c3ccc(C)o3)=C(O)C(=O)N2CCCn2ccnc2)cc1` (stereo unspecified), the inhibition was 5.52% (inactive).
For `O=C(CN1C(=O)C2C3C=CC(C3)C2C1=O)NCC1COc2ccccc2O1` (stereo unspecified), the inhibition is -8.67% (inactive).
In the case of `COc1cc(C2C3C(=O)N(c4ccccc4)C(=O)C3ON2c2ccccc2)ccc1O` (stereo unspecified), the inhibition is 6.83% (inactive).
For `COc1ccccc1-c1c(C)nn2c(C)c(C(C)=O)cnc12`, the inhibition is 1.22% (inactive).
For `CCN1C(=O)/C(=C2/Sc3ccccc3N2CCCS(=O)(=O)O)SC1=S`, the inhibition is 14% (inactive).
The result for `Cn1c(=O)n(C)c(=O)n(CC(=O)N2CCCCC2)c1=O` reads 5.37% (inactive).
Regarding `Cc1cc(NC(=O)CSc2nnc(-c3ccc(Cl)s3)o2)no1`, the inhibition was 2.94% (inactive).
In the case of `CN(CC(=O)NC1CCCCC1)S(=O)(=O)c1cccc2cccnc12`, the inhibition is 1.4% (inactive).
For `CCOC(=O)c1ccc(-c2ccc(C(=O)Nc3cccnc3)o2)cc1`, the inhibition is 14.4% (inactive).
`COc1ccccc1C(=O)N1CCNC(=O)C1CC(=O)Nc1ccc(Cl)cc1` (stereo unspecified): the inhibition was 7.25% (inactive).
Take `Cn1c(=O)cc(OCCCC(=O)N2CCN(Cc3ccc4c(c3)OCO4)CC2)c2ccccc21`: the inhibition was 14.1% (inactive).
On to `Cc1ccc(NC(=O)NCC(c2cccnc2)N2CCOCC2)cc1` (stereo unspecified), for which the inhibition is 6.82% (inactive).
`Cc1nc2c(-c3ccccc3)c(C)[nH]n2c(=O)c1Cl`: the inhibition is 0.3% (inactive).
Regarding `CCCCOC(=O)NCN1C(=O)C2C3C=CC(C3)C2C1=O` (stereo unspecified), the inhibition is 0.68% (inactive).
Consider `COc1ccc(CN2CN(C(C)C)CSC2=S)cc1`, for which the inhibition was 0.75% (inactive).
Take `Fc1ccccc1OCCCCn1cncn1`: the inhibition is 2.62% (inactive).
For the compound `O=C(c1cccs1)N(C(=O)c1cccs1)c1ccccn1`, the inhibition was 4.36% (inactive).
As for `COCCCNC(=O)c1ccc(CNS(=O)(=O)c2ccc(NC(C)=O)cc2)cc1`, the figure is -9.1% (inactive); as for `O=C(Nc1ccon1)c1sc2ccccc2c1Cl`, -7.58% (inactive); as for `CCn1c(CSc2ncccn2)nnc1SCC(=O)N1c2ccccc2CC1C` (stereo unspecified), 4.54% (inactive).
The result for `O=S(=O)(c1ccc(OCC(O)CN2CCN(c3ccccc3Cl)CC2)cc1)N1CCOCC1` (stereo unspecified) reads 1.46% (inactive); that for `CCOc1ccc(C(C)C)cc1S(=O)(=O)n1nc(C)cc1C`, 5.62% (inactive); that for `CC1(c2ccccc2Cl)NC(=O)N(CC(=O)NC(=O)NCc2ccco2)C1=O` (stereo unspecified), 3.56% (inactive).
`O=C(COC(=O)c1ccccc1C(=O)c1ccccc1)c1ccco1`: the inhibition is 4.61% (inactive).
`CC(c1ccccc1)n1c(NCCCn2ccnc2)nc2c1c(=O)[nH]c(=O)n2C` (stereo unspecified): the inhibition is 6.37% (inactive).
Take `CN1CCN(CCCNC(=O)c2cc3c(=O)oc4ccccc4c3s2)CC1`: the inhibition is 7.32% (inactive).
The result for `Cc1nnc(NC(=O)CSc2nccn2-c2cccc(C)c2C)s1` reads 8.46% (inactive).
`CCc1c(C)sc(NC(=O)c2ccc(Br)o2)c1C(=O)OC`: the inhibition was 3.85% (inactive).
With `CC(=O)C1C(c2ccc(Cl)cc2)NC(=O)NC1(O)C(F)(F)F` (stereo unspecified), the inhibition was 5.59% (inactive).
As for `CC(=O)c1nc(N2C(=O)C3CC=C(C)CC3C2=O)sc1C` (stereo unspecified), the figure is 8.57% (inactive); as for `Cc1ccc(C2CC(c3cccc(Br)c3)n3nc(N)nc3N2)cc1` (stereo unspecified), 8.67% (inactive); as for `O=C(Nc1ccccc1F)c1cc(S(=O)(=O)N2CCCCC2)cs1`, -4.61% (inactive).
Take `CCc1cccc2c3c([nH]c12)C(CC)(CC(=O)O)OCC3` (stereo unspecified): the inhibition was 8.22% (inactive).
In the case of `O=C(Nc1ccccc1N1CCCCC1)c1ccc2nccnc2c1`, the inhibition is 5.19% (inactive).
The result for `CCOCC(=O)Nc1cc(OC)c(Cl)cc1OC` reads 5.42% (inactive); that for `Cc1cc2c(=O)n(C)c(SCC(=O)c3cc4ccccc4o3)nc2s1`, 20.9% (active); that for `O=C(CCCN1C(=O)CCC1=O)Nc1ccc(Cl)c(C(F)(F)F)c1`, -1.3% (inactive).
As for `COc1ccc(CNC(=O)c2c(C)cc(=O)oc2C)cc1OC`, the figure is 8.6% (inactive).
In the case of `O=C(Nc1nc2cc3c(cc2s1)OCCO3)c1cccc(S(=O)(=O)N2CCOCC2)c1`, the inhibition was -1.12% (inactive).
`Nc1nnnn1/N=C/c1cccs1`: the inhibition is 0.8% (inactive).
With `O=C(O)C1OC(C(=O)O)C2C1C(F)(F)C2(F)F` (stereo unspecified), the inhibition is 3.61% (inactive).
Turning to `CCn1c(SCC(=O)Nc2cccc(F)c2)nnc1-c1cc2cc(Br)ccc2o1`, the inhibition is 9.56% (inactive).
As for `CC(C)Cc1cc(C(=O)NCCc2ccccc2)no1`, the inhibition was -0.72% (inactive).
As for `O=C(CSc1nc2[nH]ncc2c(=O)n1-c1ccccc1)N1CCCc2ccccc21`, the figure is -2.19% (inactive).
`Cc1cc(C)nc(NC(=O)Nc2ccccc2C(F)(F)F)n1`: the inhibition is 3.47% (inactive).
As for `c1cnn(-c2cc(N3CCOCC3)ncn2)c1`, the figure is -13.1% (inactive); as for `COCCN(CC(=O)Nc1ccccc1C)S(=O)(=O)c1ccc(S(=O)(=O)N2CCCC2)cc1`, 4.44% (inactive); as for `COc1ccc(OCC(=O)OCC(=O)Nc2ccc(S(=O)(=O)N3CCCCC3)cc2)cc1`, 6.57% (inactive).
For the compound `COc1cc(OC)cc(-c2nc3nc(C)c(CCC(=O)NCc4ccco4)c(C)n3n2)c1`, the inhibition was 0.61% (inactive).
For the compound `COC(=O)CCSc1nccn1Cc1ccccc1`, the inhibition was 2.17% (inactive).
Consider `O=C(Nc1cccc(Cl)c1)OCc1ccccn1`, for which the inhibition is 5.59% (inactive).

The values are drawn from PubChem BioAssay AID559 (PCMD, 2006).
